Measured values published in PubChem BioAssay AID1159580 (chemical genetic matrix, 2015).
Several values for one entry are separate records, joined by “and”; a condition that tells them apart may be missing. Identical values can stand only once. Screen size: about 5,500 compounds; about 2,000 (36%) were called active. About 18% were inconclusive and are not listed. Cut-off read from the data, not from the text of the source: active = normalized growth mostly below about 0.91 (no sharp cut-off); inconclusive = no clear call, values can overlap the other calls; inactive = mostly above about 0.92. The list shows a part of the results.

Assay: chemical genetic growth profiling, strain panel (AID 1159580);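 note: tested at 20 µM; growth read once vehicle control cultures reached saturation at 30 °C; 1 = growth at the plate median or of vehicle wells; lower values mean less growth of the strain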
Settings: S. cerevisiae deletion strains, growth OD

Measured: normalized growth

CC(C)NCC(O)COc1cccc2ccccc12 (stereo unspecified)
inactive: locus YAL013W, strain DEP1, stronger effect = lower value 1.01 | locus YAL021C, strain ccr4, stronger effect = lower value 0.971 | locus YAL026C, strain drs2, stronger effect = lower value 1.03 | locus YAL030W, strain snc1, stronger effect = lower value 1.02 | locus YAL040C, strain CLN3, stronger effect = lower value 1.01 and 0.981 | locus YBL061C, strain skt5, stronger effect = lower value 1.01 | locus YBR009C, strain hhf1, stronger effect = lower value 1 | locus YBR023C, strain chs3, stronger effect = lower value 1.01 | locus YBR171W, strain sec66, stronger effect = lower value 1.01 | locus YBR231C, strain swc5, stronger effect = lower value 1.02 | locus YBR279W, strain paf1, stronger effect = lower value 1.01 | locus YCL011C, strain gbp2, stronger effect = lower value 1.01 | locus YCL016C, strain dcc1, stronger effect = lower value 0.995 | locus YCL061C, strain MRC1 (second series), stronger effect = lower value 1 and 1.02 | locus YCL061C, strain MRC1, stronger effect = lower value 1.02 | locus YCL069W, strain vba3, stronger effect = lower value 1.01 | locus YCR088W, strain abp1, stronger effect = lower value 1.01 | locus YDL005C, strain med2, stronger effect = lower value 1.01 | locus YDL040C, strain nat1, stronger effect = lower value 1.01 | locus YDR001C, strain nth1, stronger effect = lower value 1.02 | locus YDR069C, strain doa4, stronger effect = lower value 1.01 | locus YDR137W, strain rgp1, stronger effect = lower value 1.02 | locus YDR150W, strain NUM1, stronger effect = lower value 1 | locus YDR159W, strain sac3, stronger effect = lower value 0.992 | locus YDR195W, strain ref2 1.02 | locus YDR297W, strain sur2, stronger effect = lower value 1.01 | locus YDR334W, strain swr1, stronger effect = lower value 1.04 | locus YDR335W, strain msn5, stronger effect = lower value 1.01 | locus YDR363W, strain ESC2, stronger effect = lower value 1.01 and 0.959 | locus YDR392W, strain spt3, stronger effect = lower value 1.02 | locus YEL003W, strain gim4, stronger effect = lower value 1.03 | locus YEL037C, strain rad23, stronger effect = lower value 1.01 | locus YEL061C, strain CIN8 (second series), stronger effect = lower value 1.02 | locus YER002W, strain NOP16, stronger effect = lower value 0.992 and 1.01 | locus YER015W, strain faa2, stronger effect = lower value 1.01 | locus YER016W, strain bim1, stronger effect = lower value 1.01 | locus YER111C, strain swi4, stronger effect = lower value 1.03 | locus YER155C, strain BEM2 (second series), stronger effect = lower value 1.05 | locus YFR010W, strain ubp6, stronger effect = lower value 1.02 | locus YGL167C, strain pmr1, stronger effect = lower value 1.02 | locus YGL173C, strain kem1, stronger effect = lower value 1.01 | locus YGL227W, strain vid30, stronger effect = lower value 1 | locus YGL240W, strain doc1, stronger effect = lower value 1.02 | locus YGL253W, strain hxk2, stronger effect = lower value 1.02 | locus YGR078C, strain PAC10, stronger effect = lower value 1.02 and 1.01 | locus YGR229C, strain SMI1, stronger effect = lower value 1.08 | locus YHR013C, strain ard1, stronger effect = lower value 0.965 | locus YHR027C, strain rpn1, stronger effect = lower value 1.01 | locus YHR030C, strain SLT2, stronger effect = lower value 1.01 | locus YHR079C, strain IRE1, stronger effect = lower value 1.02 | locus YHR142W, strain chs7, stronger effect = lower value 1.05 | locus YJL092W, strain hpr5, stronger effect = lower value 1.01 | locus YJL095W, strain BCK1 (second series), stronger effect = lower value 1 | locus YJL095W, strain BCK1, stronger effect = lower value 0.967 | locus YJL115W, strain asf1, stronger effect = lower value 1.01 | locus YJL129C, strain trk1, stronger effect = lower value 1.01 | locus YJL154C, strain vps35, stronger effect = lower value 1.01 | locus YJL164C, strain tpk1, stronger effect = lower value 0.997 | locus YJL166W, strain qcr8, stronger effect = lower value 1.01 | locus YJR066W, strain TOR1, stronger effect = lower value 0.996 | locus YJR075W, strain HOC1, stronger effect = lower value 1.01 and 1 | locus YKL160W, strain elf1, stronger effect = lower value 1.01 | locus YKR026C, strain gcn3, stronger effect = lower value 1.01 | locus YKR091W, strain srl3, stronger effect = lower value 1.02 | locus YLL001W, strain dnm1, stronger effect = lower value 1.02 | locus YLL026W, stronger effect = lower value 1.01 | locus YLL041C, strain sdh2, stronger effect = lower value 1.01 | locus YLR027C, strain aat2, stronger effect = lower value 1.01 | locus YLR113W, strain HOG1, stronger effect = lower value 0.976 | locus YLR221C, strain rsa3, stronger effect = lower value 0.972 | locus YLR258W, strain gsy2, stronger effect = lower value 1 | locus YLR262C, strain YPT6 (second series), stronger effect = lower value 1 | locus YLR320W, strain mms22, stronger effect = lower value 0.997 | locus YLR342W, strain FKS1, stronger effect = lower value 1.01 | locus YLR357W, strain rsc2, stronger effect = lower value 1.07 | locus YLR370C, strain arc18, stronger effect = lower value 1.01 | locus YLR384C, strain iki3, stronger effect = lower value 1.01 | locus YML120C, strain ndi1, stronger effect = lower value 1.01 | locus YMR058W, strain fet3, stronger effect = lower value 1.02 | locus YMR125W, strain sto1, stronger effect = lower value 1.07 | locus YMR129W, stronger effect = lower value 1.01 | locus YMR205C, strain PFK2, stronger effect = lower value 1.02 | locus YMR231W, strain pep5, stronger effect = lower value 1.01 | locus YMR263W, strain SAP30, stronger effect = lower value 1 | locus YMR307W, strain GAS1, stronger effect = lower value 1.01 | locus YNL071W, strain lat1, stronger effect = lower value 1.01 | locus YNL128W, strain TEP1, stronger effect = lower value 0.995 | locus YNL175C, strain NOP13, stronger effect = lower value 1.02 and 1.01 | locus YNL183C, strain NPR1, stronger effect = lower value 1.01 | locus YNL197C, strain WHI3, stronger effect = lower value 1 and 1.01 | locus YNL209W, strain ssb2, stronger effect = lower value 1 | locus YNL224C, strain SQS1, stronger effect = lower value 1.01 and 1.02 | locus YNL248C, strain rpa49, stronger effect = lower value 1.04 | locus YNL322C, strain KRE1 (second series), stronger effect = lower value 1 | locus YNL322C, strain KRE1, stronger effect = lower value 1.01 | locus YNR049C, strain mso1, stronger effect = lower value 1.01 | locus YOR001W, strain rrp6, stronger effect = lower value 1.02 | locus YOR070C, strain gyp1, stronger effect = lower value 1.01 | locus YOR080W, strain dia2, stronger effect = lower value 1.02 | locus YOR083W, strain WHI5 (second series), stronger effect = lower value 1.02 and 0.993 | locus YOR083W, strain WHI5, stronger effect = lower value 1.01 | locus YOR106W, strain vam3, stronger effect = lower value 1.03 | locus YOR231W, strain MKK1, stronger effect = lower value 1.01 | locus YOR265W, strain rbl2, stronger effect = lower value 1.02 | locus YOR270C, strain vph1, stronger effect = lower value 1.06 | locus YOR290C, strain snf2, stronger effect = lower value 1.01 | locus YPL051W, strain arl3, stronger effect = lower value 1 | locus YPL078C, strain atp4, stronger effect = lower value 1.06 | locus YPL106C, strain sse1, stronger effect = lower value 0.985 | locus YPL240C, strain hsp82, stronger effect = lower value 0.993 | locus YPL256C, strain CLN2, stronger effect = lower value 1.02
